Data on 21 molecules can be found in PubChem BioAssay (NCI).

A short description of assay [1]: NCI Yeast Anticancer Drug Screen. Data for the rad50 strain (AID 155).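 Note: 0% = growth of vehicle-only cultures of the same strain.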 Conditions: S. cerevisiae rad50 strain growth inhibition; at 50.0 µM; active compounds read high. The gist of the method: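 Readout: growth inhibition relative to vehicle-treated cultures. Compound exposure was carried out in a genetically defined yeast strain deficient in DNA damage repair.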
A short description of assay [2]: NCI Yeast Anticancer Drug Screen. Data for the mec2-1 strain (AID 157). Particulars: S. cerevisiae mec2-1 strain, at 50.0 µM, active compounds read high. The gist of the method: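 Each compound was tested on mec2-1 yeast, a strain altered in DNA damage repair or cell cycle control. Growth inhibition is reported relative to vehicle.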
The nature of assay [3]: NCI Yeast Anticancer Drug Screen. Data for the sgs1 mgt1 strain (AID 161).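 Note: 0% = growth of cultures given vehicle only.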 Conditions: S. cerevisiae sgs1 mgt1 strain, at 50.0 µM, active compounds read high. The gist of the method:
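Inhibition of yeast growth, normalised to vehicle-treated controls, is reported for a strain bearing genetic alterations in DNA damage repair.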

Assay [4] in a line: NCI Yeast Anticancer Drug Screen. Data for the cln2 rad14 strain (AID 165).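 Note: 0% = growth equal to vehicle treated cultures.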 Conditions: S. cerevisiae cln2 rad14 strain, at 50.0 µM, active compounds read high. The gist of the method: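 Test compounds were added to cln2 rad14 yeast cultures; inhibition of growth was then determined by comparison with vehicle treatment.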
A short description of assay [5]: NCI Yeast Anticancer Drug Screen. Data for the bub3 strain (AID 167). Particulars: S. cerevisiae bub3 mutant strain, at 50.0 µM, active compounds read high. The gist of the method: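 Readout: yeast growth inhibition, expressed relative to vehicle-only wells. The test organism is a mutant strain from a panel with lesions in DNA repair or checkpoint genes.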
Assay [6] in a line: NCI Yeast Anticancer Drug Screen. Data for the mlh1 rad18 strain (AID 175). Conditions: S. cerevisiae mlh1 rad18 strain growth inhibition; at 50.0 µM; active compounds read high. The gist of the method:
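Inhibition values reflect reduced growth of mutant yeast versus vehicle-treated controls following compound exposure; the mutations affect DNA damage repair.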

Each structure is given as a SMILES string. The panel holds about 79,000 compounds, 15% with a hit somewhere; the sample as a whole holds those more often. Values without a mark were called inactive. The source made the active and inactive calls. Cut-off read from the data, not from the text of the source: active = growth inhibition above about 70%; inactive = the rest.

For the molecule `CCN1/C(=C/C=C/C=C/c2oc3ccccc3[n+]2CC)Oc2ccccc21`, the growth inhibition was 34% in assay [1]; 5.6% in assay [2]; 10.1% in assay [3]; 36.8% in assay [4]; 0.2% in assay [5]; 17.2% in assay [6].

Regarding `Nc1cc(=S)nc(N)[nH]1`, the growth inhibition in assay [1] is 20.2%; in assay [2], -6.75%; in assay [3], 22.4%; in assay [4], 9.55%; in assay [5], 20.6%; in assay [6], 28.9%.

`C=CCc1ccc(OC(=O)Nc2ccc(S(=O)(=O)N(C)C)cc2)c(OC)c1`: the growth inhibition in assay [1] was 26.6%; in assay [2] it was 2%; in assay [3] it was 22.8%; in assay [4] it was 14.6%; in assay [5] it was 6.75%; in assay [6], 19.2%.

On to `Cc1ccc(-c2cs/c(=N\N=C3/CSC(=O)N3Cc3ccccc3)n2-c2ccccc2)cc1`, for which the growth inhibition in assay [1] is 41.1%; in assay [2], 22.8%; in assay [3] it was 12.1%; in assay [4] it was 0.35%; in assay [5] it was -2.55%; in assay [6], 40.4%.

Take `Cc1cccc(C)c1NC(=O)CNc1ncccn1`: the growth inhibition in assay [1] was -14.3%; in assay [2] it was 1%; in assay [3] it was 3.7%; in assay [4] it was -4.7%; in assay [5] it was 19.1%; in assay [6] it was 4.65%.

As to `Cc1cnc(-c2ccccc2)o1`, the growth inhibition in assay [1] was 8.7%; in assay [2], 5.4%; in assay [3], -4.8%; in assay [4] it was 3.9%; in assay [5] it was 0.9%; in assay [6], -12.7%.

Turning to `CCC(=O)Nc1nn[nH]n1`, the growth inhibition in assay [1] was -11.5%; in assay [2], -1.5%; in assay [3], -3.75%; in assay [4] it was 4.75%; in assay [5] it was 7.9%; in assay [6], -2.15%.

Take `Nc1ccc(Nc2cc(=O)[nH]c(=O)[nH]2)cc1Cl`: the growth inhibition in assay [1] is 5.8%; in assay [2], 6.6%; in assay [3], 14.1%; in assay [4], 6.2%; in assay [5], -3.2%; in assay [6], -20.8%.

For the molecule `NS(=O)(=O)c1ccc(NC(=O)Nc2ccccc2F)cc1`, the growth inhibition in assay [1] is -3.35%; in assay [2], -6.85%; in assay [3], -28.4%; in assay [4] it was -13.2%; in assay [5], 1.15%; in assay [6] it was 12.6%.

In the case of `C(=C\c1ccc(/C=C/c2ccccc2)nn1)/c1ccccc1`, the growth inhibition was -5.8% in assay [1]; -3.1% in assay [2]; -1.65% in assay [3]; -21.4% in assay [4]; 0.8% in assay [5]; -2.1% in assay [6].

For `O=C(c1ccccc1)c1cc(Cl)ccc1N1C(=O)C=CC1=O`, the growth inhibition in assay [1] was 99.2% (active); in assay [2], 99.7% (active); in assay [3], 99.7% (active); in assay [4], 99.2% (active); in assay [5], 99% (active); in assay [6], 99.5% (active).

`COC(=N)CC(=O)C(C)(C)C`: the growth inhibition was -6.4% in assay [1]; -15.9% in assay [2]; -13.7% in assay [3]; -9.65% in assay [4]; -6.25% in assay [5]; -7.2% in assay [6].

In the case of `CCOc1ccc(NC(=O)/C(Cc2nc3ccccc3[nH]c2=O)=N\O)cc1`, the growth inhibition is 21.9% in assay [1]; -5.1% in assay [2]; -15.9% in assay [3]; 15.8% in assay [4]; 4.1% in assay [5]; -4.7% in assay [6].

Regarding `Cn1c2cc3ccccc3cc2nc2cc3c(cc21)c(Cl)c(=O)c1ccccc13`, the growth inhibition in assay [1] is 10%; in assay [2] it was -3%; in assay [3] it was 12.8%; in assay [4], 5.85%; in assay [5], -4.45%; in assay [6], -2.35%.

In the case of `O=C1CCCCCCCCCCC1Sc1ccccc1` (stereo unspecified), the growth inhibition in assay [1] is -23.2%; in assay [2], -36.6%; in assay [3] it was -6.8%; in assay [4], 3.1%; in assay [5], 7.3%; in assay [6], -28.9%.

`C[C@@]1(CO)CCc2c(c3ccccc3oc2=O)O1`: the growth inhibition is 2.2% in assay [1]; 6.45% in assay [2]; 9.55% in assay [3]; 8% in assay [4]; 1.8% in assay [5]; -6.35% in assay [6].

In the case of `CC[N+](CC)(CC)Cc1cc2ccccc2n1C(=O)OC`, the growth inhibition was -9.25% in assay [1]; -24.4% in assay [2]; -25.8% in assay [3]; -1.4% in assay [4]; -12.2% in assay [5]; -28.9% in assay [6].

For `Cc1ccc(S(=O)(=O)OC2C(OC(=O)c3ccccc3)OCC(O)C2O)cc1` (stereo unspecified), the growth inhibition in assay [1] is 23.6%; in assay [2] it was 2.45%; in assay [3], 6.1%; in assay [4], -11.8%; in assay [5] it was 6.5%; in assay [6], 3.35%.

`Nc1ncnc2c1nnn2C1C=CC(CP(=O)(O)O)C1` (stereo unspecified): the growth inhibition is 2.65% in assay [1]; 8.25% in assay [2]; 12.9% in assay [3]; 13.2% in assay [4]; -4.5% in assay [5]; 27.7% in assay [6].

For the molecule `CN(C)CC1OCCc2ccccc21` (stereo unspecified), the growth inhibition was 10.1% in assay [1]; 2.9% in assay [2]; 3.75% in assay [3]; 0.6% in assay [4]; 6.05% in assay [5]; 10% in assay [6].

For the molecule `CCc1c(C)[nH]c2c1C(=O)CCC2`, the growth inhibition was 15.6% in assay [1]; -4.65% in assay [2]; 38.1% in assay [3]; 18.1% in assay [4]; 24.9% in assay [5]; 46.9% in assay [6].
